Test results from PubChem BioAssay (NCI).
This is part of a sample that, as a whole, favours compounds with a hit. Of some 83,000 tested, about 20% had one in any assay.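 Activity criterion: percent growth below 10, measured after cells in 96-well plates were exposed to a single compound concentration for 48 hours.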 Active and inactive are the calls of the source.

How the values were obtained:
Assay in all cases: NCI-60 one-dose screen, 48 h (100 = growth as untreated, 0 = no growth, -100 = all killed)
Details in all cases: 10 µM unless noted
[1] = test system: NCI-H23 lung
[2] = test system: NCI-H226 lung
[3] = test system: NCI-H322M lung
[4] = test system: NCI-H460 lung
[5] = test system: HOP-92 NSCLC
[6] = test system: NCI-H522 lung
[7] = test system: A549/ATCC NSCLC
[8] = test system: 786-0 renal
[9] = test system: COLO 205 colon
[10] = test system: HOP-62 NSCLC

Measured: growth

Fc1cccc(CNc2c3ccccc3nc3ccccc23)c1
active: [5] -4.06%
inactive: [1] 33.9% | [2] 50.6% | [3] 40.2% | [4] 12.7% | [6] 37.8% | [7] 29.3% | [8] 36.4% | [9] 17.3%

COc1ccc(/C=C2\c3cc(OC)c(OC)c(OC)c3CC[C@@H]2O)cc1F
inactive: [1] 37.3% | [2] 58.1% | [3] 66.3% | [4] 13.8% | [5] 38.2% | [7] 16.7% | [8] 34.7%
active: [6] -32.5% | [9] 2.26%

C=C1C(=O)O[C@@H]2C3C(=C(C)CC[C@@H]12)CC1O[C@]13C (some centres undefined)
active: [6] -52.3% [6.75 µM]
inactive: [1] 82.9% [6.75 µM] | [2] 88.2% [6.75 µM] | [3] 95.8% [6.75 µM] | [4] 101% [6.75 µM] | [5] 102% [6.75 µM] | [7] 90.1% [6.75 µM] | [8] 83.1% [6.75 µM] | [9] 87% [6.75 µM]

C[N+]1=C(/C=C/c2ccccc2Cl)C(C)(C)c2ccccc21
inactive: [1] 74.3% | [2] 80% | [3] 98.6% | [4] 103% | [5] 90.1% | [6] 81.8% | [7] 92.5% | [8] 95.9% | [9] 95.9%

O=C(/C=C/C12c3ccccc3C(c3ccccc31)C1C(=O)NC(=O)C12)c1ccc(I)cc1 (centres undefined)
inactive: [1] 59.3% | [2] 88.8% | [3] 65.1% | [4] 44.8% | [5] 63.7% | [6] 55% | [7] 71.9% | [8] 64.6% | [9] 78.8%

O=S(=O)(Nc1cc(Sc2nc3ccccc3s2)c(O)c2ccccc12)c1ccc2ccccc2c1
inactive: [1] 76.3% | [2] 94.1% | [3] 94.9% | [4] 99.7% | [5] 109% | [6] 83% | [7] 99.9% | [8] 111% | [9] 101%

COC12C=C/C(=C(/C(=O)OCCSc3ccnn3C)C(=O)CCCCCCCCC3(OC)C=C/C(=C(/C(=O)OCCSc4ccnn4C)C(=O)CCCCCCCC1)O3)O2
inactive: [3] 11.6%
active: [1] -44% | [2] -53.6% | [4] 3.85% | [5] -18.9% | [6] -17.3% | [7] 5.51% | [8] -29.2% | [9] -41.7%

C=C1C(=O)O[C@H]2[C@H]1CC/C(CNC(=O)Cc1c[nH]c3ccccc13)=C\CC[C@@]1(C)O[C@@H]21
inactive: [1] 30% | [3] 82.2% | [4] 29.6% | [5] 45.1% | [7] 62%
active: [2] -45.8% | [6] -79.4% | [8] -36.4% | [9] -74.9%

CCOc1ccc(/C=C/C(=O)c2cccc(OCCCOc3cccc(C(=O)/C=C/c4ccc(OCC)cc4)c3)c2)cc1
inactive: [1] 83.9% | [2] 73.8% | [3] 84.5% | [4] 65.4% | [5] 91.6% | [7] 85.4% | [8] 100% | [9] 116%

CC(C)(C)CC(C)(C)Nc1c(-c2c(O)c3ccccc3oc2=O)nc2sc3ccccc3n12
inactive: [1] 44.1% | [2] 56.7% | [3] 42.5% | [10] 23.1% | [5] 10.8% | [7] 30.9% | [8] 35.6% | [9] 28.7%

COc1ccc(-c2cc(C(=O)N3N=C(c4ccc(N)cc4)CC3c3ccc(Cl)cc3)c3cc(OC)ccc3n2)cc1 (centres undefined)
inactive: [1] 67.6% | [2] 89.1% | [3] 90.9% | [4] 105% | [5] 59.2% | [6] 44.9% | [7] 86.5% | [8] 19.2% | [9] 96.3%

O=C(Nc1ccc(Oc2cccc(Cl)c2)c(Cl)c1)c1cccnn1
inactive: [1] 84.1% | [2] 78.8% | [3] 93.9% | [4] 99.8% | [5] 84.4% | [6] 73.6% | [7] 75.3% | [8] 77.4% | [9] 106%

O=C(NCCCCCCNC(=O)OCc1ccc2c(Cl)cc(Cl)c(O)c2n1)OCc1ccc2c(Cl)cc(Cl)c(O)c2n1
inactive: [3] 43.6%
active: [1] -69.2% | [2] 1.25% | [4] -30.7% | [5] -60.1% | [6] -57.4% | [7] -39.6% | [8] -63.1% | [9] -82.5%

NS(=O)(=O)c1ccc(C(=O)N=Nc2c(O)[nH]c3ccc(Cl)cc23)cc1
inactive: [1] 98.3% | [2] 103% | [3] 104% | [4] 106% | [5] 103% | [6] 89.3% | [7] 104% | [8] 102% | [9] 120%

O=C1c2cccnc2C(=O)c2c1c(C(=O)OCCc1ccccn1)c1ccccn21
active: [1] -55.8% | [2] -50.1% | [3] -53.3% | [4] -71% | [7] -65.9% | [8] -63.2% | [9] -62.3%
inactive: [5] 15.1%

CSc1ccc(N2C(=N)C(=S)N(c3ccc(C)cc3)C2=O)cc1
inactive: [1] 98.3% | [2] 96.3% | [3] 99% | [4] 102% | [5] 90% | [6] 80.5% | [7] 87.6% | [8] 91.5% | [9] 98%

O=C1/C(=C/c2c[nH]c(=O)[nH]c2=O)SC(=S)N1Cc1ccccc1
inactive: [1] 96.4% | [2] 102% | [3] 95.1% | [4] 105% | [5] 98.5% | [6] 90.7% | [7] 101% | [8] 100% | [9] 88.2%

Nc1cccc(-c2ccc(COc3ccc(CC4SC(=O)NC4=O)cc3)cc2)c1 (centres undefined)
inactive: [1] 70.5% | [2] 94.1% | [3] 89.6% | [4] 43.8% | [5] 42.3% | [6] 29.7% | [7] 44.8% | [8] 77.9% | [9] 101%

O=C(Nc1ccccc1O)c1ccc(CNc2ccnc(C(F)(F)F)c2)cc1
inactive: [1] 39.1% | [2] 68.9% | [3] 56.4% | [4] 38.8% | [5] 78.2% | [6] 34.3% | [7] 56.5% | [8] 45.4% | [9] 112%

COc1ccc(C2CC(n3ccnc3)c3cc(OC)c(OC)c(OC)c32)cc1O (centres undefined)
inactive: [1] 91.5% | [2] 97.4% | [3] 102% | [4] 78.7% | [5] 59.6% | [6] 50.1% | [7] 55.8% | [8] 91.7% | [9] 107%

COc1ccc(Oc2ccc(/C=C/C(=O)c3cc4ccccc4oc3=O)cc2)cc1
inactive: [1] 81% | [2] 92.2% | [3] 84.5% | [4] 102% | [5] 58.2% | [6] 65.1% | [7] 95.2% | [8] 108% | [9] 120%

CCN(CC)CCOc1ccc2ccc(=O)oc2c1
active: [5] -15.1%
inactive: [1] 106% | [2] 106% | [3] 88.2% | [6] 89.6% | [7] 99.7% | [8] 101% | [9] 102%

CCOC(=O)CNC1=C(Cl)C(=O)N(Cc2ccc(Cl)cc2)C1=O
inactive: [1] 102% | [2] 99.7% | [3] 97% | [4] 104% | [5] 93.4% | [6] 89.1% | [7] 106% | [8] 99% | [9] 118%

COc1ccc(/C=C2\CN(C(=O)C(Cl)Cl)C/C(=C\c3ccc(OC)c(OC)c3)C2=O)cc1OC
active: [1] -51.8% | [4] -51.9% | [5] -7.03% | [6] -14.1% | [7] 4.8% | [8] -94.9% | [9] -2.98%
inactive: [2] 42.8% | [3] 30%

O=C(NCc1ccc(Cn2c(=O)sn(-c3ccccc3)c2=O)cc1)OCc1ccc2cccc(O)c2n1
active: [1] -67.4% | [5] -65.3% | [6] -53.5% | [7] -27.3% | [8] -87.7% | [9] -57.4%
inactive: [2] 35.6% | [3] 67.4% | [4] 27.2%

O=C(c1cccc(N2CCOCC2)n1)c1c[nH]c2ccccc12
inactive: [1] 92.7% | [3] 97% | [10] 87.6% | [4] 86.7% | [5] 92.8% | [7] 95.3% | [8] 98.7% | [9] 107%
